# Source: PubChem BioAssay (NCATS)
# Inconclusive results are not listed. Where a call stands in place of a potency, no number is given. Unmarked numbers belong to inactive results. The source made the active and inactive calls. The call rests on the fitted dose curve; in most records, active means well fitted inhibition curve with a large enough effect; inconclusive means small, poorly fitted or top-dose-only effect; inactive means flat fitted curve, though single readings scatter.
# What was measured:
# FAB9 = assay: qHTS profiling for inhibitors of Plasmodium falciparum proliferation (AID 504749); settings: P. falciparum in erythrocytes, SYBR Green DNA, 72 h; series mostly up to 28.7 µM
# Outline: (§1)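 Infected RBCs, 0.3% parasitemia/2.5% Hct final; cpd 72 h, 37 C, 5% CO2; lysis buffer with saponin/triton/SYBR Green I, o/n RT dark; FI 485/535; norm. to artemisinin (0.29 uM) and DMSO.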
# GB4 = assay: as above; settings: P. falciparum in erythrocytes, SYBR Green DNA, 72 h; series mostly up to 28.7 µM
# Outline: as §1
# HB3 = assay: as above; settings: P. falciparum in erythrocytes, SYBR Green DNA, 72 h; series mostly up to 28.7 µM
# Outline: as §1
# JCK = assay: as above; settings: P. falciparum in erythrocytes, SYBR Green DNA, 72 h; series mostly up to 28.7 µM
# Outline: as §1
# N140 = assay: as above; settings: P. falciparum in erythrocytes, SYBR Green DNA, 72 h; series mostly up to 28.7 µM
# Outline: as §1
# P93_24 = assay: as above; settings: P. falciparum in erythrocytes, SYBR Green DNA, 72 h; series mostly up to 28.7 µM
# Outline: as §1
# P94_40 = assay: as above; settings: P. falciparum in erythrocytes, SYBR Green DNA, 72 h; series mostly up to 28.7 µM
# Outline: as §1
# PAD = assay: as above; settings: P. falciparum in erythrocytes, SYBR Green DNA, 72 h; series mostly up to 28.7 µM
# Outline: as §1
# PC15 = assay: as above; settings: P. falciparum in erythrocytes, SYBR Green DNA, 72 h; series mostly up to 28.7 µM
# Outline: as §1
# PC26 = assay: as above; settings: P. falciparum in erythrocytes, SYBR Green DNA, 72 h; series mostly up to 28.7 µM
# Outline: as §1
# PC49 = assay: as above; settings: P. falciparum in erythrocytes, SYBR Green DNA, 72 h; series mostly up to 28.7 µM
# Outline: as §1
# SC27B = assay: as above; settings: P. falciparum in erythrocytes, SYBR Green DNA, 72 h; series mostly up to 28.7 µM
# Outline: as §1
# TAB109 = assay: as above; settings: P. falciparum in erythrocytes, SYBR Green DNA, 72 h; series mostly up to 28.7 µM
# Outline: as §1
# TAB113 = assay: as above; settings: P. falciparum in erythrocytes, SYBR Green DNA, 72 h; series mostly up to 28.7 µM
# Outline: as §1
# TAB165 = assay: as above; settings: P. falciparum in erythrocytes, SYBR Green DNA, 72 h; series mostly up to 28.7 µM
# Outline: as §1
# CRL-7250 = normal cell line; assay: Cytotoxic Profiling of Annotated Libraries Using Quantitative High-Throughput Screening (AID 1296008); settings: Five cell lines viability, CellTiter-Glo ATP luminescence, 48-72 h; max response: active compounds read low
# Outline: (§2)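 Cytotoxicity was measured as CellTiter-Glo ATP luminescence, read after 10 min at room temperature. Compound treatment of the cells lasted 48 or 72 hr at 37 degrees Celsius in a qHTS format.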
# HaCat = assay: as above; settings: Five cell lines viability, CellTiter-Glo ATP luminescence, 48-72 h; max response: active compounds read low
# Outline: as §2
# W2 = assay: qHTS profiling for inhibitors of Plasmodium falciparum proliferation (AID 504749); settings: P. falciparum in erythrocytes, SYBR Green DNA, 72 h; series mostly up to 28.7 µM
# Outline: as §1
# ICS = assay: as above; settings: P. falciparum in erythrocytes, SYBR Green DNA, 72 h; series mostly up to 28.7 µM
# Outline: as §1
# HEK293 = assay: Cytotoxic Profiling of Annotated Libraries Using Quantitative High-Throughput Screening (AID 1296008); settings: Five cell lines viability, CellTiter-Glo ATP luminescence, 48-72 h; max response: active compounds read low
# Outline: as §2
# Further: nearly all actives have a fitted effect of over 60% in size.
# Potency means the concentration at half of the fitted maximal effect.
compound,measurement,setting,value
CC(C)(C)OC(=O)c1ncn2c1[C@@H]1CCCN1C(=O)c1c(Br)cccc1-2,Potency,FAB9,inactive
same,Potency,GB4,inactive
same,Potency,HB3,inactive
same,Potency,JCK,inactive
same,Potency,N140,inactive
same,Potency,P93_24,inactive
same,Potency,P94_40,inactive
same,Potency,PAD,inactive
same,Potency,PC15,inactive
same,Potency,PC26,inactive
same,Potency,PC49,inactive
same,Potency,SC27B,inactive
same,Potency,TAB109,inactive
same,Potency,TAB113,inactive
same,Potency,TAB165,inactive
same,outcome,CRL-7250,inactive
same,max response,HaCat,3.04%
Nc1ccc(N)cc1,Potency,GB4,15.1 µM (active)
same,Potency,HB3,inactive
same,Potency,JCK,inactive
same,Potency,PC49,inactive
same,Potency,W2,3.79 µM (active)
same,max response,CRL-7250,-4.93%
same,outcome,HaCat,inactive
C=CCOC(Cn1ccnc1)c1ccc(Cl)cc1Cl (stereo not drawn),Potency,GB4,4.78 µM (active)
same,Potency,HB3,11.2 µM (active)
same,Potency,ICS,2.51 µM (active)
same,Potency,N140,5.62 µM (active)
same,Potency,P93_24,3.98 µM (active)
same,Potency,P94_40,10 µM (active)
same,Potency,PAD,8.91 µM (active)
same,Potency,PC15,8.91 µM (active)
same,Potency,PC26,7.57 µM (active)
same,Potency,SC27B,10 µM (active)
same,Potency,TAB109,7.94 µM (active)
same,Potency,TAB113,8.91 µM (active)
same,Potency,TAB165,3.16 µM (active)
same,Potency,W2,4.26 µM (active)
same,max response,CRL-7250,-16.8%
same,outcome,HaCat,inactive
O=C(CCl)c1ccc(Cl)cc1Cl,outcome,HaCat,inactive
N#Cc1nn(-c2c(Cl)cc(C(F)(F)F)cc2Cl)c(N)c1S(=O)C(F)(F)F (stereo not drawn),Potency,GB4,7.57 µM (active)
same,Potency,ICS,5.62 µM (active)
same,Potency,N140,7.94 µM (active)
same,Potency,PC15,12.6 µM (active)
same,Potency,PC26,9.53 µM (active)
same,Potency,PC49,inactive
same,Potency,SC27B,5.01 µM (active)
same,Potency,TAB113,6.31 µM (active)
same,Potency,TAB165,6.31 µM (active)
same,max response,CRL-7250,-17%
same,max response,HaCat,-11.3%
Cc1c(Cl)c(=O)oc2cc(OP(=O)(OCCCl)OCCCl)ccc12,Potency,FAB9,inactive
same,Potency,GB4,12 µM (active)
same,Potency,HB3,11.2 µM (active)
same,Potency,ICS,11.2 µM (active)
same,Potency,N140,8.91 µM (active)
same,Potency,P93_24,11.2 µM (active)
same,Potency,P94_40,6.31 µM (active)
same,Potency,PC15,inactive
same,Potency,PC49,inactive
same,Potency,SC27B,7.94 µM (active)
same,Potency,TAB109,10 µM (active)
same,Potency,TAB113,10 µM (active)
same,Potency,TAB165,7.08 µM (active)
same,Potency,W2,6.75 µM (active)
same,max response,HaCat,1.96%
O=C(NC(=O)c1c(F)cccc1F)Nc1cc(Cl)c(OC(F)(F)C(F)C(F)(F)F)cc1Cl (stereo not drawn),Potency,FAB9,inactive
same,Potency,GB4,inactive
same,Potency,JCK,inactive
same,Potency,P93_24,8.91 µM (active)
same,Potency,P94_40,12.6 µM (active)
same,Potency,PC15,inactive
same,Potency,PC26,inactive
same,Potency,TAB113,11.2 µM (active)
same,outcome,CRL-7250,inactive
same,outcome,HaCat,inactive
Clc1ccc(CO/N=C(\Cn2ccnc2)c2ccc(Cl)cc2Cl)c(Cl)c1,Potency,GB4,1.69 µM (active)
same,Potency,HB3,7.94 µM (active)
same,Potency,ICS,1.12 µM (active)
same,Potency,N140,2.24 µM (active)
same,Potency,P93_24,2.24 µM (active)
same,Potency,P94_40,2.82 µM (active)
same,Potency,PAD,2.51 µM (active)
same,Potency,PC15,3.16 µM (active)
same,Potency,PC26,4.26 µM (active)
same,Potency,SC27B,3.16 µM (active)
same,Potency,TAB109,3.55 µM (active)
same,Potency,TAB113,2.51 µM (active)
same,Potency,TAB165,1.41 µM (active)
same,Potency,W2,1.69 µM (active)
same,max response,CRL-7250,-2.86%
CCN(CC)CCOC(=O)C(C)(c1ccccc1)c1ccccc1,Potency,FAB9,inactive
same,Potency,HB3,inactive
same,Potency,JCK,inactive
same,Potency,W2,1.35 µM (active)
same,max response,CRL-7250,-0.0825%
same,outcome,HaCat,inactive
C=CC[C@]1(O)CC[C@H]2[C@@H]3CCC4=CC(=O)CCC4=C3C=C[C@@]21C,Potency,HEK293,11.9 µM (active)
same,max response,HaCat,1.64%
COc1cc(CC(C)N)c(OC)cc1Br (stereo not drawn),Potency,HEK293,14.2 µM (active)
same,max response,HaCat,-6.81%
CCC1(c2ccccc2)CCC(=O)NC1=O (stereo not drawn),Potency,FAB9,inactive
same,Potency,ICS,11.2 µM (active)
same,Potency,JCK,inactive
same,Potency,N140,inactive
same,Potency,P94_40,inactive
same,Potency,PAD,inactive
same,Potency,PC15,inactive
same,Potency,PC26,inactive
same,Potency,PC49,inactive
same,Potency,SC27B,inactive
same,Potency,TAB109,inactive
same,Potency,TAB113,inactive
same,Potency,TAB165,inactive
same,outcome,CRL-7250,inactive
same,max response,HaCat,-1.76%
O=C1NCN(c2ccccc2)C12CCN(CCCOc1ccc(F)cc1)CC2,Potency,FAB9,inactive
same,Potency,GB4,6.75 µM (active)
same,Potency,HB3,inactive
same,Potency,JCK,inactive
same,Potency,P93_24,8.91 µM (active)
same,Potency,W2,5.36 µM (active)
CC(=O)OC1(c2ccccc2)CCN(CCc2ccccc2)CC1,max response,HaCat,-10.1%
C[N+]1(CCC(C(N)=O)(c2ccccc2)c2ccccc2)CCCCC1,Potency,FAB9,inactive
same,Potency,GB4,inactive
same,Potency,HB3,inactive
same,Potency,ICS,inactive
same,Potency,JCK,inactive
same,Potency,N140,inactive
same,Potency,P93_24,inactive
same,Potency,P94_40,inactive
same,Potency,PAD,inactive
same,Potency,PC15,inactive
same,Potency,PC26,inactive
same,Potency,PC49,inactive
same,Potency,SC27B,inactive
same,Potency,TAB109,inactive
same,Potency,TAB113,inactive
same,Potency,TAB165,inactive
same,Potency,W2,inactive
same,outcome,HEK293,inactive
same,max response,HaCat,-10.3%
C#C[C@]1(O)CC[C@H]2[C@@H]3CCC4=CC(=O)CCC4=C3C=C[C@@]21CC,Potency,HB3,10 µM (active)
same,Potency,ICS,8.91 µM (active)
same,Potency,JCK,inactive
same,Potency,PC15,6.31 µM (active)
same,Potency,PC26,6.01 µM (active)
same,Potency,PC49,8.91 µM (active)
same,Potency,TAB109,12.6 µM (active)
same,Potency,W2,7.57 µM (active)
same,outcome,HaCat,inactive
CC1=C2[C@H]3OC(=O)[C@@H](C)[C@@H]3CC[C@@]2(C)C=CC1=O,max response,HEK293,-1.89%
same,outcome,HaCat,inactive
CCC(=O)O[C@H]1CC[C@H]2[C@@H]3CCC4=CC(=O)CC[C@]4(C)[C@H]3CC[C@]12C,Potency,FAB9,inactive
same,Potency,GB4,inactive
same,Potency,HB3,inactive
same,Potency,ICS,inactive
same,Potency,JCK,inactive
same,Potency,N140,inactive
same,Potency,P93_24,inactive
same,Potency,P94_40,inactive
same,Potency,PAD,inactive
same,Potency,PC15,inactive
same,Potency,PC26,inactive
same,Potency,PC49,inactive
same,Potency,SC27B,inactive
same,Potency,TAB109,inactive
same,Potency,TAB113,inactive
same,Potency,TAB165,inactive
same,Potency,W2,inactive
same,outcome,HaCat,inactive
C[C@]12Cc3nonc3C[C@@H]1CC[C@@H]1[C@@H]2CC[C@@]2(C)[C@H]1CC[C@]2(C)O,Potency,FAB9,inactive
same,Potency,GB4,inactive
same,Potency,HB3,inactive
same,Potency,JCK,inactive
same,Potency,N140,inactive
same,Potency,P93_24,inactive
same,Potency,P94_40,inactive
same,Potency,PAD,inactive
same,Potency,PC15,inactive
same,Potency,PC26,inactive
same,Potency,PC49,inactive
same,Potency,SC27B,inactive
same,Potency,TAB109,inactive
same,Potency,TAB113,inactive
same,outcome,HaCat,inactive
Cc1ncc2n1-c1ccc(Cl)cc1C(c1ccccc1F)=NC2,Potency,FAB9,inactive
same,Potency,GB4,inactive
same,Potency,HB3,inactive
same,Potency,ICS,inactive
same,Potency,JCK,inactive
same,Potency,N140,inactive
same,Potency,P93_24,inactive
same,Potency,P94_40,inactive
same,Potency,PAD,inactive
same,Potency,PC15,inactive
same,Potency,PC26,inactive
same,Potency,PC49,inactive
same,Potency,SC27B,inactive
same,Potency,TAB109,inactive
same,Potency,TAB113,inactive
same,Potency,TAB165,inactive
same,Potency,W2,inactive
same,outcome,HaCat,inactive
NC1(c2ccccc2)CCCCC1,max response,HaCat,1.23%
CN1C(=O)CN=C(c2ccccc2)c2cc(Cl)ccc21,max response,HaCat,-27.5%
CC(CC(C#N)(c1ccccc1)c1ccccc1)N(C)C (stereo not drawn),max response,HaCat,-5.96%
